# PubChem BioAssay AID1053180 (Broad Institute, 2014)
# Values joined by “and” are separate entries in the source; they are usually repeats but may differ in a detail not shown here. Identical values can stand only once. The campaign covered roughly 9,600 compounds. About 20 (0.2%) were called active.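 Rule for the calls: active = highest normalized replicate activity of 15 or more, or at least half the replicates reach 15 or more; inactive = neither condition met.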 The list comes from a sample in which actives are over-represented; it also holds similar structures and randomly drawn compounds. A structure can be active in one record and inactive in another.
# Assay: activators of Pax4 gene expression, primary screen, RT-PCR, mouse alpha TC1 cells, single point (AID 1053180);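 note: Pax4 Ct normalized to GAPDH with activation seen as lower delta delta Ct; plate controls were plate neutral control wells for no effect and Pax4 plasmid positive control for full effect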
# Settings: Pax4 mRNA qPCR, 6 days, at 10 µM, stronger effect = higher value, 100% = Pax4 plasmid added at qPCR
row,SMILES,activation
1,O=C(C[C@@H]1C[C@H]2c3cc(NC(=O)NC4CCCC4)ccc3O[C@H]2[C@H](CO)O1)NCc1ccccc1F,0.02% (inactive)
2,Cc1ccccc1S(=O)(=O)N1C[C@@H]2N[C@H](C1)C2c1ccc(/C=C/c2ccccc2)cc1 (stereo not given in full),0.183% (inactive)
3,CN(C)CC(=O)N1[C@H](CO)[C@@H](c2ccc(C#CC3CCCCC3)cc2)[C@@H]1C#N,0.005% (inactive)
4,C/C=C/c1ccc([C@@H]2[C@H](CO)N(C(C)=O)[C@H]2CN(C(C)=O)C2CCCC2)cc1,0.004% (inactive)
5,COc1ccccc1NC(=O)N1CC(=O)N2[C@H](CO)[C@@H](c3ccc(C#CC(C)C)cc3)[C@@H]2C1,0.007% (inactive)
6,COc1cccc(-c2cccc(-c3nc(C(=O)O)cc4c3[C@H](CCO)N(S(=O)C(C)(C)C)C4)c2)c1 (stereo not given in full),0.001% (inactive)
7,C[C@H](NC(=O)C[C@@H]1C=C[C@H](NC(=O)c2cccnc2)[C@@H](CO)O1)c1ccccc1,0.001% (inactive)
8,COc1ccc(S(=O)(=O)N(C)C[C@@H]2Oc3c(NC(=O)c4nc5ccccc5s4)cccc3C(=O)N([C@@H](C)CO)C[C@@H]2C)cc1,-0.002% (inactive)
9,COc1ccc2c3c(n(C)c2c1)[C@H](CO)N(C)CC31CN(S(=O)(=O)c2cccs2)C1,0.001% (inactive)
10,O=C(C[C@@H]1CC[C@H]2[C@@H](COC[C@H](O)CN2S(=O)(=O)c2cccc(F)c2)O1)NCc1ccncn1,0.011% (inactive)
11,O=S(=O)(c1ccc(F)cc1)N1CCCCN2[C@H](CO)[C@H](c3ccc(-c4cncnc4)cc3)[C@H]2C1,0.001% (inactive)
12,C(=C\c1ccc(C2[C@@H]3CN(Cc4nccs4)C[C@H]2N3)cc1)/c1ccccc1 (stereo not given in full),0.714% (inactive) and 0.0635% (inactive)
13,CO[C@H]1CN(C)C(=O)c2cc(NC(=O)CC(F)(F)F)ccc2OC[C@@H](C)N(CC2CC2)C[C@@H]1C,-0.0005% (inactive)
14,Cc1noc(C)c1S(=O)(=O)Nc1ccc2c(c1)C(=O)N([C@H](C)CO)C[C@H](C)[C@H](CN(C)Cc1ccc(C(=O)O)cc1)OCCCC[C@H](C)O2,-0.0005% (inactive)
15,COc1ccc2c3c(n(C)c2c1)[C@H](CO)N(CC1CC1)CC31CN(C(=O)c2ccc3c(c2)OCO3)C1,0.0045% (inactive)
16,COc1cccc(S(=O)(=O)N[C@H]2CC[C@@H](CC(=O)NC3Cc4ccccc4C3)O[C@@H]2CO)c1,0.0015% (inactive)
17,COCCN(C[C@H]1N[C@H](CO)[C@@H]1c1ccccc1)C(=O)NC1CCCC1,0.002% (inactive)
18,CN(C)c1ccc2c(c1)[C@@H]1C[C@@H](CC(=O)NC3CCCCC3)O[C@@H](CO)[C@@H]1O2,0.029% (inactive)
19,Cc1noc(C)c1S(=O)(=O)N(C)C[C@@H]1Oc2c(NC(=O)c3ccc(-c4nccs4)cc3)cccc2C(=O)N([C@@H](C)CO)C[C@H]1C,-0.0005% (inactive)
20,COCC(=O)Nc1ccc2c(c1)[C@H]1C[C@@H](CC(=O)N[C@@H](C)c3ccccc3)O[C@@H](CO)[C@H]1O2,0.004% (inactive)

row,SMILES,activation
1,C[C@H]1CN([C@@H](C)CO)C(=O)Cc2cc(NC(=O)C3CCCCC3)ccc2O[C@H]1CN(C)Cc1ccc(Cl)c(Cl)c1,0.106% (inactive)
2,COc1ccc(S(=O)(=O)N2C[C@H](O)COC[C@@H]3O[C@@H](CC(=O)N[C@H]4CCN(Cc5ccccc5)C4)CC[C@H]32)cc1,-0.0135% (inactive)
3,C/C=C/c1ccc(C2[C@H]3CNC[C@@H]2N3C(=O)Nc2ccc(C(F)(F)F)cc2)cc1 (stereo not given in full),0.016% (inactive) and 0.0105% (inactive)
4,COCC(=O)N1CC(=O)N2[C@H](CO)[C@H](c3ccc(-c4ccccc4F)cc3)[C@@H]2C1,0% (inactive)
5,O=S(=O)(c1ccc(F)cc1)N1C[C@@H]2N[C@H](C1)C2c1ccc(/C=C/c2ccccc2)cc1 (stereo not given in full),8.33% (active) and 0.035% (inactive)
6,CS(=O)(=O)Nc1ccc2c(c1)[C@@H]1C[C@@H](CC(=O)NCc3cc(F)ccc3F)O[C@H](CO)[C@@H]1O2,0.007% (inactive)
7,COc1cccc(-c2ccc(C3[C@@H]4CN(Cc5ccccn5)C[C@H]3N4)cc2)c1 (stereo not given in full),0.0705% (inactive) and 213% (active)
8,CCS(=O)(=O)Nc1ccc2c(c1)C(=O)N(C)C[C@H](OC)[C@@H](C)CN(C(=O)c1ccc3c(c1)OCO3)[C@@H](C)CO2,0% (inactive)
9,C[C@H](CO)N1C[C@H](C)[C@@H](CN(C)Cc2ccccc2)Oc2c(NC(=O)Cc3cn(C)c4ccccc34)cccc2C1=O,13.8% (active)
10,O=C(C[C@H]1CC[C@H]2[C@@H](COC[C@@H](O)CN2S(=O)(=O)c2ccc(F)cc2)O1)NCCN1CCCCC1,0.003% (inactive)
11,CNC[C@H]1OCc2cn(nn2)CCCC(=O)N([C@@H](C)CO)C[C@H]1C,0.005% (inactive)
12,CO[C@H]1CN(C)C(=O)c2cc(NC(=O)C3CCCCC3)ccc2OC[C@@H](C)N(C(=O)c2ccccc2)C[C@@H]1C,-0.0005% (inactive)
13,CCS(=O)(=O)Nc1ccc2c(c1)C(=O)N(C)[C@@H]1CC[C@H](CC(=O)NC3CCCCC3)O[C@@H]1CO2,0% (inactive)
14,COc1ccc(NC(=O)N[C@H]2CC[C@@H](CCNC(=O)CN3CCOCC3)O[C@H]2CO)cc1,0.002% (inactive)
15,Cc1ccc(S(=O)(=O)N(C)C[C@@H]2OCCCC[C@@H](C)Oc3ccc(NC(=O)c4ccncc4)cc3C(=O)N([C@@H](C)CO)C[C@H]2C)cc1,0% (inactive)
16,C[C@H](CO)N1C[C@H](C)[C@@H](CN(C)C(=O)c2ccc3ccn(C)c3c2)OCc2cnnn2CCCC1=O,0.0015% (inactive)
17,Fc1cccc(-c2ccc(C3[C@@H]4CN(Cc5cncnc5)C[C@H]3N4)cc2)c1 (stereo not given in full),0.047% (inactive) and 0.0125% (inactive)
18,O=C(NC1CCCC1)N[C@H]1C=C[C@H](CC(=O)N2CCOCC2)O[C@H]1CO,0.0045% (inactive)
19,COCCNC(=O)C[C@H]1C[C@@H]2c3cc(NC(=O)CN(C)C)ccc3O[C@@H]2[C@@H](CO)O1,0.003% (inactive)
20,C[C@H]1CNC(=O)[C@@H](Cc2ccc(C(F)(F)F)cc2)CCn2nncc2COC1,7.98% (active)

row,SMILES,activation
1,C[C@@H]1CN([C@@H](C)CO)C(=O)CCCn2nncc2CO[C@H]1CN(C)C(=O)c1cc(-c2ccccc2)on1,0.0055% (inactive)
2,Cc1ccc(S(=O)(=O)N2C[C@H]3[C@@H](c4ccccc42)[C@@H](CO)N3Cc2cccnc2)cc1,0.002% (inactive)
3,COc1cccc(CN2C[C@@H]3N[C@H](C2)C3c2ccc(-c3ccccc3C)cc2)c1 (stereo not given in full),0.0245% (inactive) and 0.039% (inactive)
4,O=C(Nc1ccccc1)N1CC(=O)N2[C@@H](CO)[C@H](c3ccc(C#CC4CCCCC4)cc3)[C@@H]2C1,0% (inactive)
5,CO[C@H]1CN(C)C(=O)c2ccc(NC(=O)c3nc4ccccc4s3)cc2OC[C@H](C)N(Cc2cccnc2)C[C@@H]1C,0.009% (inactive)
6,O=C(Nc1ccc(F)cc1)N1[C@@H]2CNc3ccccc3[C@@H]2[C@@H]1CO,0.0065% (inactive)
7,O=C(c1ccc2c(c1)OCO2)N1C[C@@H]2N[C@H](C1)C2c1ccc(/C=C/c2ccccc2)cc1 (stereo not given in full),0.452% (inactive) and 0.1% (inactive)
8,Cn1cnc(S(=O)(=O)N[C@H]2CC[C@H](CC(=O)NCC3CCCCC3)O[C@@H]2CO)c1,-0.0005% (inactive)
9,O=C(C[C@H]1C[C@@H]2c3cc(NC(=O)NC4CCCC4)ccc3O[C@@H]2[C@@H](CO)O1)NCc1ccccc1F,0.0035% (inactive)
10,COc1ccc2c3c([nH]c2c1)[C@H](CO)N(Cc1ccccc1F)CC31CN(CC2CC2)C1,0.011% (inactive)
11,C[C@@H]1CN([C@@H](C)CO)C(=O)Cc2cc(NC(=O)C3CCCCC3)ccc2O[C@@H]1CN(C)Cc1ccc(Cl)c(Cl)c1,46.5% (active)
12,C/C=C/c1ccc(C2[C@@H]3CN(C(=O)Nc4ccc(C(F)(F)F)cc4)C[C@H]2N3)cc1 (stereo not given in full),32.9% (active) and 0.0565% (inactive)
13,C[C@@H]1CN([C@@H](C)CO)C(=O)c2c(c3ccccc3n2C)-c2ccccc2CO[C@H]1CN(C)C(=O)[C@H](Cc1ccccc1)N(C)C,0.0095% (inactive)
14,C[C@@H]1CN([C@H](C)CO)C(=O)Cc2cc(NS(=O)(=O)c3ccc(Cl)cc3)ccc2O[C@@H]1CN(C)C(=O)Nc1ccc(C(F)(F)F)cc1,0.005% (inactive)
15,N#C[C@@H]1[C@@H](c2ccccc2-c2ccccc2F)[C@@H](CO)N1C(=O)Cc1ccccc1,0.0105% (inactive)
16,C(=C\c1ccc(C2[C@@H]3CN(Cc4ccc5c(c4)OCO5)C[C@H]2N3)cc1)/c1ccccc1 (stereo not given in full),10.3% (active) and 0.0555% (inactive)
17,Cc1ccccc1S(=O)(=O)N1C[C@@H]2N[C@H](C1)C2c1ccc(-c2cccc(C#N)c2)cc1 (stereo not given in full),0.966% (inactive) and 11.5% (active)
18,O=C(C[C@H]1CC[C@@H]2[C@H](COC[C@H](O)CN2Cc2ccc3c(c2)OCO3)O1)N1CCCCC1,0.002% (inactive)
19,COc1ccccc1-c1ccc([C@H]2[C@@H](CO)N[C@@H]2CNC(=O)C2CC2)cc1,0.001% (inactive)
20,N#C[C@H]1[C@@H](c2ccccc2-c2cccc(F)c2)[C@H](CO)N1C(=O)CN1CCOCC1,0.006% (inactive)
